# DT40 TDP1 no CPT = qHTS for Inhibitors of human tyrosyl-DNA phosphodiesterase 1 (TDP1): qHTS in cells in absence of CPT. DT40 Tdp1-/- hTDP1 cells, no CPT, ATP luminescence, 48 h. Potency, µM (highest dose often 46.2 µM), inactives show at the top dose activity change, negative = growth inhibition, usual class: inhibitors. hit rate 15% among 420,000. AID 686978, 2013; note: nearly all actives have a fitted effect of over 55% in size
#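 Compound effects on proliferation are scored in DT40 Tdp1-/-;hTDP1 cells in the absence of CPT. ATP levels (CellTiter-Glo luminescence) are recorded after a ≥48 hr, 37 °C incubation.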
# HT1080 IDH1KD tx = toxicity to HT-1080 IDH1 knockdown cells (counter line); hit rate 2% among 360,000; HT-1080 IDH1 knockdown viability, ATP luminescence, 48 h; Potency, µM (series often up to 46.1 µM), without a hit: top-dose activity, negative = toxicity, hits mostly cytotoxic;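 note: 0% = DMSO wells and -100% = cell-free medium wells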
#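 In this qHTS, HT-1080 cells depleted of IDH1 are exposed for 48 h at 37 °C to compound titrations. Toxicity is scored from CellTiter-Glo luminescence, with DMSO as full viability and medium alone as none.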
# DT40 TDP1 CPT = growth inhibition of DT40 Tdp1-/-;hTDP1 cells with camptothecin (screen for TDP1 inhibitors). hit rate 12% among 420,000. Potency, µM (series often up to 46.2 µM), without a hit: at the highest dose activity change, negative = growth inhibition, usual class: inhibitors. chicken DT40 Tdp1-/-;hTDP1 cells + 20 nM CPT, ATP luminescence, 48 h; note: nearly all actives have a fitted effect of over 55% in size
#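 Chicken DT40 Tdp1-/- cells complemented with human TDP1, 400 cells/well, exposed to compounds plus 20 nM camptothecin for at least 48 h at 37 C; viability read as ATP content by CellTiter-Glo luminescence.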
# KB-3-1 tox = kills parental KB-3-1 adenocarcinoma cells; hit rate 1.4% among 400,000; KB-3-1 viability, CellTiter-Glo ATP luminescence, 72 h; AID 1347075; Potency, µM (top dose mostly 46.1 µM), most hits filed as cytotoxic; note: nearly all actives have a fitted effect of over 60% in size
#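 Parental KB-3-1 viability, qHTS format: 72 h compound exposure, 37 °C; CellTiter-Glo; media-only wells and DMSO plates as controls; concentration-effect fits on corrected data.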
# HT1080-NT tox = kills 2HG-producing HT-1080-NT fibrosarcoma cells | HT-1080-NT fibrosarcoma viability, CellTiter-Glo ATP luminescence, 48 h | AID 686970 | hit rate 1.6% among 360,000 | Potency, µM (doses to about 46.1 µM), for inactives: at the highest dose activity, negative = less viability, most hits filed as cytotoxic;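 note: NT is the 2HG producing partner of a matched IDH1 knockdown line; 0% = DMSO-treated cells and -100% = media-only wells without cells; nearly all actives have a fitted effect of over 55% in size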
#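 HT-1080-NT; 750 cells/well; 5% FBS RPMI; 48 h compound, 37 degrees C; CellTiter-Glo luminescence; curve fitting and curve-class assignment.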
# KB-V1 MDR tox = kills drug-selected multidrug resistant KB-V1 cells | KB-V1 MDR cells viability, CellTiter-Glo, 72 h | Potency, µM (titrated, usually from 46.1 µM), usual class: cytotoxic | hit rate 3.4% among 400,000; note: nearly all actives have a fitted effect of over 60% in size
#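 In this primary screen, KB-V1 cells overexpressing P-gp are incubated with library compounds (lowest to highest concentration) for 72 h at 37 degrees C before a luminescent ATP viability read.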
# * marks the source's active call; other numbers are inactive results; i = inactive; ? = inconclusive; nt = no result given; ! = a repeat was not active; [ ] = another dose, or the depositor's remark. Compounds with a hit are over-represented: about 19% of the library has one in this group of screens. Calls come from the whole dose curve; as a rule, active = well fitted curve in the direction sought with a large enough effect; inconclusive = small, poorly fitted or top-dose-only effect, or another doubt; inactive = no such curve, though single readings can be large; an effect the other way counts as inactive or inconclusive. Unless noted, % is set by controls: 0 for no effect and ±100 for the full control effect; potency is the fitted concentration of half-maximal effect.
SMILES,DT40 TDP1 no CPT,HT1080 IDH1KD tx,DT40 TDP1 CPT,KB-3-1 tox,HT1080-NT tox,KB-V1 MDR tox
COC(=O)CCC/C=C1\SC[C@@H](NC(=O)c2ccccc2)C1NC(C)=O (some centres not stated),-29%,14%,-26%,i,2%,i
CC1(C(=O)NS(=O)(=O)c2ccc3c(c2)CCO3)CCN1C(=O)c1ccccc1CCc1ccccc1 (configuration not stated),?,5%,?,i,-1%,i
Cc1ccc(N(CC(=O)Nc2ccccc2-c2ccccc2)S(=O)(=O)c2ccccc2)cc1,21µM*,2%[9.24 µM],16µM*,i,-23%,23µM*
Cc1ccc(C)c(NC(=O)/C(C#N)=C/c2cn(CC(=O)NCc3ccco3)c3ccccc23)c1,?,?,16µM*,i,-30%,i
CCOc1ccccc1C(=O)Nc1c(C(=O)Nc2ccc(F)cc2)oc2ccccc12,2.3µM*,nt,4.1µM*,?,nt,?
Cc1ccccc1-c1noc(CSc2nnc(-c3ccncc3)n2-c2ccc(F)cc2)n1,15µM*,nt,?,i,nt,i
O=C(N/N=C/c1c(Cl)cccc1Cl)c1n[nH]c2c1CCCC2,12µM*,-1%,23µM*,i,10%,i
CCOC(=O)/C(=N\Nc1ccccc1Cl)N1CCN(C)CC1,?,-19%,?,i,-16%,?
O=C(NC1CCS(=O)(=O)C1)c1cccc(S(=O)(=O)N2CCCC2)c1 (configuration not stated),-19%,9%,9%,i,12%,i
CCOc1ccc(C(c2c(O)cc(C)n(CCOC)c2=O)N2CCN(c3ccccc3F)CC2)cc1 (configuration not stated),-30%,nt,-18%,i,nt,i
CCCCc1c(C)c2ccc(OC)c(/C(C)=N\O)c2oc1=O,18µM*,7%,?,?,8%,5.8µM*
Cc1cccc(Nc2nc(N)nc(CN3CCN(c4ccc(F)cc4)CC3)n2)c1,16µM*,-27%,18µM*,?,-6%,?
COC(=O)C1(C(=O)OC)CCCCN(S(=O)(=O)c2ccc(C)cc2)CCC1,21µM*,-14%,?,?,-2%,?
COc1ccc(NC(=O)CCc2nnc3ccc(N4CCN(c5cccc(OC)c5)CC4)nn23)cc1,15µM*,-1%,?,i,-8%,i
O=C(CCN1CCCCC1)N/N=C/c1c[nH]c2ccccc12,-5%,11%,18%,i,?,i
NC1=NC(=Nc2ccc(Cl)cc2)c2ccccc21,-29%,?,1%,i,-29%,i
COc1cc(C#Cc2c(-c3cncn3C)n(C)c3ccc(-c4ccc(CN5CCOCC5)cc4)cc23)cc(OC)c1,8.2µM*,?,5.8µM*,?,?,?
O=C(CCN1C(=O)c2ccccc2C1=O)N1CCN(c2ccccc2)CC1,1%,2%,2%,?,1%,i
O=C(CSCc1ccccc1)N1CCN(c2ccc(F)cc2)CC1,?,-3%,13µM*,i,-29%,?
CCN1CCN(CCCNC(=O)C2CCN(c3nnc(-n4c(C)ccc4C)s3)CC2)CC1,?,2%,-26%,i,-5%,i
CN(CC(=O)NC(=O)NCc1ccccc1)CC(=O)Nc1ccc(Cl)c(C(F)(F)F)c1,21µM*,?,18µM*,?,18µM*,?
O=C(CSc1nnc(-c2cccs2)n1-c1ccccc1)NCC1CCCO1 (configuration not stated),-14%,4%,-4%,i,4%,i
Cc1ccc(S(=O)(=O)CC(C)(O)CS(=O)(=O)c2ccc(C)cc2)cc1,-26%,10%,-25%,i,7%,i
CCC(C)/C=C/C1=CC2=C(Cl)C(=O)C3(C)OC(=O)C(C(=O)C(C)C(C)O)C3C2=CO1 (configuration not stated),18µM*,-1%,12µM*,i,-1%,i
CN(CC(=O)Nc1ccc(N2CCOCC2)cc1)C(=O)Cc1ccccc1,-23%,12%,?,i,0%,?
SMILES,DT40 TDP1 no CPT,HT1080 IDH1KD tx,DT40 TDP1 CPT,KB-3-1 tox,HT1080-NT tox,KB-V1 MDR tox
c1ccc(-n2c(SCC3CCCCO3)nnc2-c2cccs2)cc1 (configuration not stated),?,-7%,18µM*,i,-11%,?
COC(=O)c1cccc(NC(=O)C23CC4CC(C2)CC(n2cncn2)(C4)C3)c1,-24%,-1%,14%,i,-2%,21µM*
COc1ccc(-n2nnc(-c3nsc(NC(=O)c4cccc(C)c4)n3)c2C)cc1OC,?,nt,?,i,nt,i
Cc1ccc(-c2nn3cnnc3c3ccccc23)cc1,?,-7%,?,i,-15%,i
COC(=O)c1cccc(Nc2c(-c3ccc(O)cc3)nc3nc[nH]n23)c1,?,nt,?,i,nt,i
Cc1ccc(NC(=O)Nc2cccs2)cc1,26µM*,-2%,16µM*,?,-1%,i
COC(=O)c1c(C(=O)OC)c2c(-c3ccccc3)cc3cccc1n32,?,-19%,?,?,-20%,?
C/C=C(\C)CN1CCC(Oc2cc(C(=O)NC3CC3)ccc2OC)CC1,0%,-12%,12%,?,-2%,?
Cc1nc(NCCN2CCOCC2)c2nnn(Cc3c(F)cccc3Cl)c2n1,-16%,-2%,-19%,i,3%,18µM*
Cc1cc(C)c2ccc(N)nc2c1O,18µM*,?,23µM*,?,10µM*,i
O=C(NC1CCCCC1)NS(=O)(=O)c1ccc2c(c1)CCC2,-17%,23%,-11%,i,10%,i
CCNC(=O)CSc1nnc(C2CC2)n1-c1ccccc1,2%,21%,5%,i,17%,i
COc1ccc(/C=N/NC(=O)c2nn(-c3ccccc3)c(=O)c3c(N)scc23)cc1,8.2µM*,4%,10µM*,i,0%,i
OC(c1ccc(Cl)c(F)c1)c1ncc(-c2cccc(C(F)(F)F)c2)[nH]1 (configuration not stated),23µM*,?,?,i,?,i
CCOc1ccc(C2=Nn3c(nnc3-c3ccccc3OC)SC2)cc1,0.18µM*,0.01µM*,0.21µM*,0.012µM*,0.21µM*,?
Cc1ccc(-n2ncc3c(N4CCCCCC4)ncnc32)cc1Cl,-12%,nt,-28%,i,nt,i
CC1CCN(CC(O)COC2CCC(C(C)(C)C)CC2)CC1 (configuration not stated),18µM*,-19%,23µM*,i,?,i
O=C(O)CCC/C=C\C[C@@H]1C(/C=C/[C@@H](O)COc2cccc(C(F)(F)F)c2)[C@@H](O)C[C@@H]1O (some centres not stated),-5%[4.12 µM],nt,5%[4.12 µM],nt,nt,nt
CN(CC(=O)NCCc1ccc(S(N)(=O)=O)cc1)CC(=O)Nc1ccc(Cl)c(C(F)(F)F)c1,13µM*,-10%,13µM*,16µM*,0%,i
COc1ccc2[nH]c3c4c(ccc3c2c1)C(=O)C=CC4=O,0.26µM*,16µM*,0.23µM*,9.2µM*,13µM*,i
CCOc1ccc2c(c1)-c1c(ssc1=S)C(C)(C)N2,18µM*,?,?,i,?,?
